# Screening results (PubChem BioAssay)
# SMN2 splice up – enhancers of SMN2 splice variant expression; Potency, µM (highest dose often 46.1 µM), for the others: at the top dose activity change, positive = activation, actives largely listed as activators; AID 1458; HEK293 SMN2-luciferase splicing reporter, luminescence, 30-36 h; actives 2.8% (n = 210,000); also: % of control where 0% means no effect; nearly all actives have a fitted effect of over 55% in size
#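 qHTS luciferase splicing reporter: luminescence rises when SMN2 exon 7 is included in transfected HEK293 cells. Compound exposure lasted 30-36 h at 37C, with 4.5 mM final sodium butyrate as control, followed by a ONE-Glo read.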
# NPC1 prom act – activates the NPC1 promoter. Huh7 NPC1 promoter luciferase reporter, 24 h. AID 485313. Potency, µM (highest dose often 9.22 µM), for the others: at the highest dose activation, usual class: activators. actives 2.4% (n = 320,000); also: % of control where 0% means no effect; nearly all actives have a fitted effect of over 60% in size
#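 Compounds in DMSO were transferred onto Huh7 NPC1-luciferase reporter cells pre-incubated 2 h; after 24 h at 37 °C, Amplite reagent was dispensed and luminescence recorded 10 min later.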
# Rab9 promoter act – activators of Rab9 promoter; Huh7 Rab9 promoter-luciferase reporter, luminescence, 24 h; actives 2.8% (n = 320,000); Potency, µM (top dose mostly 9.22 µM), inactives show at the highest dose activation, negative = inhibition, actives largely listed as activators; also: % of control where 0% means no effect; nearly all actives have a fitted effect of over 60% in size
#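 Promoter activation is measured as luciferase luminescence in Huh7 cells stably transfected with a Rab9 promoter–luciferase construct, following 24 h compound exposure at 37 °C and 10 min reagent incubation at ambient temperature.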
# FLuc counter – firefly luciferase modulation, counter-screen for miR-21 project | P08659 | purified FLuc, Km substrates, luminescence inhibition | Potency, µM (titrated, usually from 57.5 µM), for the others: top-dose activity change, negative = inhibition, most hits filed as inhibitors | actives 6.9% (n = 360,000);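 also: plate controls were vehicle for no effect and reference inhibitor for full effect; nearly all actives have a fitted effect of over 55% in size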
# Target sequence (P08659 whole entry, looked up): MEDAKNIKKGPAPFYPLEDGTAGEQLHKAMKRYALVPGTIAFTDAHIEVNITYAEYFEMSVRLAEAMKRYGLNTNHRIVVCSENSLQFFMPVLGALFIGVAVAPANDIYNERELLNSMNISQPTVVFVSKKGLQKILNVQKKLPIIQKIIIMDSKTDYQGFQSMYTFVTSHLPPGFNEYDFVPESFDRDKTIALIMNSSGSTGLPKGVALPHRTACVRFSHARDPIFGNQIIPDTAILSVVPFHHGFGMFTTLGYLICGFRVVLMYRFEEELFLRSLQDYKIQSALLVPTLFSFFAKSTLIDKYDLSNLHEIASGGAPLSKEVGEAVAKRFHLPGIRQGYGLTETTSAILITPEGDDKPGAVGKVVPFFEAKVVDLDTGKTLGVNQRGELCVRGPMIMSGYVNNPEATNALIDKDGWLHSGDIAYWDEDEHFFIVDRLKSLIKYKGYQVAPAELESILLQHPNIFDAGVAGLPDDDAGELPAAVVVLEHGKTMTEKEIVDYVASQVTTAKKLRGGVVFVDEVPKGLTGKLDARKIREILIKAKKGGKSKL
#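 Purified P. pyralis luciferase (10nM final) with 10uM D-luciferin and 10uM ATP (Km levels) in 50mM Tris acetate pH 7.5, 10mM Mg acetate, 0.01% Tween-20, 0.05% BSA; qHTS 6-point titration, ~60 µM downward; luminescence read.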
# ELG1 genotox – genotoxicity induction in ELG1-luciferase HEK293T cells; HEK293T ELG1-luciferase reporter, luminescence, 16 h; Potency, µM (series often up to 46 µM), for the others: at the highest dose activity change, positive = activation, usual class: activators; actives 1.3% (n = 330,000); AID 504466; also: % of control where 0% means no effect; nearly all actives have a fitted effect of over 60% in size
#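 Genotoxicity was scored as increased ELG1-luciferase reporter signal, measured by ONE-Glo luminescence (30 min, room temperature). Compound or vehicle exposure of the HEK293T reporter cells lasted 16 hr at 37°C.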
# p53 reactivator – restores transcriptional activity of mutant p53; H1299 p53-A138V BP100-luciferase reporter, luminescence, 24 h; Potency, µM (titrated, usually from 92.2 µM), for the others: top-dose activity change, positive = activation, actives largely listed as activators; actives 0.063% (n = 320,000); AID 504706; also: % of control where 0% means no effect; nearly all actives have a fitted effect of over 45% in size
#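 p53-null H1299 cells stably carrying temperature-sensitive p53-A138V and a BP100-luciferase reporter were pinned with compounds (4-point, 1:5 series) and held 24 hrs at 37 deg C. Luminescence was read 10 min after detection reagent.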
# Numbers without * were called inactive; ? = inconclusive; · = not tested or not shown; [ ] = dose if it differs, or a comment. A selection: hits, their analogues and other compounds. The true share with any hit is near 7.3%. Calls follow the shape of the dose curve; as a rule, active = well fitted curve in the direction sought with a large enough effect; inconclusive = small, poorly fitted or top-dose-only effect, or another doubt; inactive = no such curve, though single readings can be large; an effect the other way counts as inactive or inconclusive. Potency is read from the fitted curve at half-maximal effect.
SMILES,SMN2 splice up,NPC1 prom act,Rab9 promoter act,FLuc counter,ELG1 genotox,p53 reactivator
Cc1cccc(/N=C/c2c(O)c3ccccc3oc2=O)n1,37.1%,-1.3%,2.3%,5.36µM*,6.8%,0.4%
COc1ccc(Nc2nc(N)nc(CSc3nc(C)cc(C)n3)n2)cc1,·,-4.8%,-8.7%,-19.7%,8.8%,-3.0%
CC(=O)N(Cc1cccnc1)c1cccc(-c2nc3ccccc3s2)c1,·,3.5%,-16.6%,-15.4%,2.3%,-1.9%
CN1N=C(C(=O)N2CCc3c([nH]c4ccccc34)C2c2ccccc2Cl)CCC1=O (stereo not drawn),·,14.5%,5.01µM*,15.1µM*,?,11.2%
CC(C)Cc1nnc(NC(=O)C23CC4CC(CC(C4)C2)C3)s1,·,6.9%,15.0%,-8.1%,-0.7%,3.2%
CCOc1ccc(-c2ccc(NS(=O)(=O)c3cc(C)ccc3OC)cc2)nn1,·,·,·,0.0%,·,·
Cc1noc(/C=C/c2ccccc2F)c1S(=O)(=O)N1CCC(C(=O)N(C)Cc2ccco2)CC1,·,·,·,0.7%,·,·
Nc1c(-c2nc(-c3cccs3)no2)nnn1-c1cccc(Cl)c1,·,·,·,-3.1%,·,·
Cc1ccc(-c2nn(-c3ccccc3)cc2/C=C/C(=O)O)o1,1.5%,-1.6%,-0.6%,23.9µM*,2.3%,-3.8%
CCN1C(=O)c2ccc(-c3nc4ccccc4c(=O)o3)cc2C1=O,·,-2.0%,4.7%,-10.7%,2.3%,-0.3%
CN1C(=O)C2CCCCN2c2ccc(C(=O)NCc3ccccc3Br)cc21 (stereo not drawn),·,·,·,-8.9%,·,·
O=c1c2c(nc3cc(-c4ccccc4)[nH]n13)CCS2,?,3.98µM*,2.82µM*,9.53µM*,?,9.5%
Cc1c(C(=O)Nc2ccc(N3CCOCC3)cc2)oc2ccccc12,29.2%,3.98µM*,4.47µM*,1.9µM*,7.6%,4.0%
COc1ccc2c(c1)CCc1c(C(=O)NCC(C)C)noc1-2,4.47µM*,1.12µM*,1.41µM*,3.38µM*,13µM*,19.1%
O=C(Nc1nnc2n1CCS2)c1ccccc1,·,·,·,0.6%,·,·
Cc1cccc(NC(=O)Nc2ccncc2)c1,?,11.5%,17.2%,16.9µM*,6.8%,-2.3%
CCN(CC)CCCNC(=O)c1ccc(Cn2c(SCc3ccccc3)nc3cccnc32)cc1,·,·,·,21.3µM*,·,·
COc1ccccc1NC(=O)Nc1cccc(NC(C)=O)c1,·,2.1%,-6.6%,?,3.3%,-0.9%
CC1CCc2sc(C(=O)NNC(=O)c3ccncc3)cc2C1 (stereo not drawn),·,-4.3%,2.1%,?,15.6%,2.0%
CC(=O)c1ccc(Nc2nc(C)cc(C)n2)cc1,·,?,?,26.9µM*,?,·
Cc1ccc(NC(=O)CSc2nc3c(oc4ccccc43)c(=O)n2-c2ccc(F)cc2)c(C)c1,-5.0%,·,·,-1.8%,·,·
Cc1ccc(Nc2nnc(SCC(=O)NC3CC3)s2)cc1,·,0.1%,6.3%,7.57µM*,3.8%,18.3%
Cc1cc(OCC(=O)Nc2cccc(S(=O)(=O)N3CCCCC3)c2)ccc1Cl,·,-2.4%,-1.6%,6.75µM*,0.2%,18.0%
CCC(=O)Nc1cccc(C2=NOC3(C2)C[C@H](C(N)=O)N(C(=O)c2ccc(Cl)cc2)C3)c1 (stereo partly drawn),·,-4.8%,0.4%,-2.9%,3.2%,-3.8%
Cc1cccc2c1N(CCOc1ccc(C(C)(C)C)cc1)C(=O)C2=O,-7.1%,0.3%,14.4%,?,-0.7%,-31.4%
SMILES,SMN2 splice up,NPC1 prom act,Rab9 promoter act,FLuc counter,ELG1 genotox,p53 reactivator
CC(=O)c1ccc(N2CCN(C(=O)c3cc(-c4ccc5c(c4)OCO5)nc4ccccc34)CC2)cc1,?,6.1%,11.0%,7.57µM*,-10.7%,17.7%
CC1CCc2nc(NC(=O)C3CC3)sc2C1 (stereo not drawn),?,?,?,23.9µM*,15.5%,?
Nc1ccccc1C#CC(=O)c1ccccc1,·,-0.5%,-2.4%,6.01µM*,-1.2%,-14.4%
O=S(=O)(CCC(F)=C(F)F)c1nnnn1C1CCCCC1,6.8%,·,·,·,·,·
S=c1nc(-c2ccccc2)oc2c1CCCC2,23.6%,?,?,13.5µM*,16.2%,?
Cn1c2ccsc2c2cnn(Cc3ccc(F)cc3)c(=O)c21,·,-1.9%,-0.8%,0.7%,·,·
Cc1c(CN(C)C)c2c(n1Cc1ccccc1)C(=O)c1ccccc1-2,?,-4.1%,-0.2%,2.9%,-7.8%,-3.8%
C(=C\c1nnc2c3ccccc3ncn12)/c1ccccc1,14.1µM*,4.47µM*,3.16µM*,1.69µM*,?,?
CC1CCc2sc(C(=O)NNC(=S)NC3CC3)cc2C1 (stereo not drawn),·,?,1.12µM*,-15.7%,1.5%,21.1%
Oc1ccc(-c2csc(Nc3ncccn3)n2)c(O)c1,11.2µM*,3.16µM*,1.12µM*,3.01µM*,7.3µM*,-0.1%
CCN(C(=O)Cn1cnc2onc(-c3ccc(F)cc3)c2c1=O)c1cc(C)ccc1C,·,·,·,-0.8%,·,·
CC(=O)Nc1ccc(/C=N/NC(=O)c2cc3ccccc3nc2C)cc1,6.7%,-1.0%,-1.8%,-18.1%,1.1%,-1.9%
CCOC(=O)Cc1cc(=O)n2[nH]c(-c3ccccc3)cc2n1,21.9%,1.3%,12.4%,?,5.3%,14.4%
Cc1cc(NC(=O)c2ccccc2F)ncc1NC(=O)c1cccs1,?,16.4%,28.6%,?,13.3%,-1.3%
CCCOc1ccc(C(=O)CCC(=O)OCC(=O)Nc2ccc(OCC)cc2)cc1,·,-2.2%,-0.1%,-3.2%,3.1%,2.9%
COc1cn(CC(=O)Nc2ccc(C)cc2)c(CN2CCCCC2)cc1=O,·,·,·,-2.0%,·,·
Cc1ccc(C)c(Nc2nc(N)c3ccccc3n2)c1,14.1µM*,2.51µM*,2.51µM*,4.78µM*,?,-3.3%
COc1ccc2c(Sc3ccccc3)c(C(=O)NCCN(C)C)[nH]c2c1,·,·,·,4.78µM*,·,·
CCN(CC)c1cc(C)c2cc(NC(=O)/C=C/c3ccccc3OC(C)C)ccc2n1,2.5%,·,·,-3.0%,·,·
CCOc1ccc(C(=O)Nc2ccc3c(c2)OCCO3)cc1Br,15.8µM*,·,·,1.35µM*,·,·
Cc1nn(C)cc1/C=N/NC(=O)c1ccco1,·,25.2%,?,16.9µM*,13.4%,14.2%
COC(=O)c1ccc(C2c3c(oc4cc(C)c(C)cc4c3=O)C(=O)N2c2ccccn2)cc1 (stereo not drawn),8.7%,·,·,1.0%,·,·
O=C(COc1ccccc1)Nc1ccc(NC(=O)c2ccco2)cc1,13.7%,9.1%,11.2%,2.6%,3.6%,4.7%
Oc1ccc(/C=C/c2nc(-c3ccccc3O)n(-c3ccccc3)n2)cc1,-16.2%,-3.9%,5.2%,16.9µM*,0.1%,-1.8%
CC(=O)c1cccc(NC(=O)c2ccc3c(c2)CCCC3)c1,·,2.51µM*,3.98µM*,1.35µM*,13.6%[9.26 µM],?
